Test results as given in the supplement of paper PMC9262897, “Low-cost anti-mycobacterial drug discovery using engineered E. coli” (Nature Communications, 2022).
Structures can show the parent of a compound that is named as a salt. ± gives the standard deviation of the averaged measurements.

Test system: E. coli TESEC Mtb Alr
Experiment: growth (OD600 after 10 h); higher = more growth (less inhibition)
Conditions: compound 0.1 mM
Experimental: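 TESEC Mtb Alr E. coli, or the Alr+ wild-type control, in 384-well plates with Prestwick library compounds at 0.1 mM and 1% DMSO, across arabinose induction levels of 1E3 to 1E7 nM. Growth is read as OD600 after 10 h at 37 °C in triplicate biological replicates.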

[1] = arabinose 1000 nM, raw OD600 reference: median of DMSO wells 0.294, cell-free background 0.041
[2] = arabinose 10000 nM, raw OD600 reference: median of DMSO wells 0.264, cell-free background 0.041
[3] = arabinose 100000 nM, raw OD600 reference: median of DMSO wells 0.201, cell-free background 0.041
[4] = arabinose 1000000 nM, raw OD600 reference: median of DMSO wells 0.193, cell-free background 0.041
[5] = arabinose 10000000 nM, raw OD600 reference: median of DMSO wells 0.146, cell-free background 0.041

Structure (SMILES) | growth [1] | growth [2] | growth [3] | growth [4] | growth [5]
Clc1ccc(CCC(Cn2ccnc2)Sc2c(Cl)cccc2Cl)cc1 (stereo not given) [Butoconazole nitrate] | 0.0578 ± 0.0014 | 0.066 ± 0.0018 | 0.0622 ± 0.00087 | 0.0664 ± 0.00089 | 0.0514 ± 0.0014
O=C(Nc1ccc([N+](=O)[O-])cc1Cl)c1cc(Cl)ccc1O [Niclosamide] | 0.0406 ± 0.001 | 0.0492 ± 0.0021 | 0.0408 ± 0.0001 | 0.03973 ± 0.00035 | 0.0404 ± 0.00042
OCc1cc(C(O)CNCCCCCCOCCCCc2ccccc2)ccc1O (stereo not given) [Salmeterol] | 0.181 ± 0.012 | 0.159 ± 0.0031 | 0.171 ± 0.0065 | 0.0641 ± 0.0012 | 0.151 ± 0.0035
O=P(O)(O)C(Cl)(Cl)P(=O)(O)O [Clodronate] | 0.308 ± 0.021 | 0.284 ± 0.005 | 0.188 ± 0.016 | 0.193 ± 0.0024 | 0.14 ± 0.0033
Cc1ccccc1OCC(O)CO (stereo not given) [Mephenesin] | 0.286 ± 0.0091 | 0.261 ± 0.016 | 0.209 ± 0.016 | 0.184 ± 0.0048 | 0.14 ± 0.0045
CCN(CC)CCCC(C)Nc1c2ccc(Cl)cc2nc2ccc(OC)cc12 (stereo not given) [Quinacrine dihydrochloride hydrate] | 0.0775 ± 0.016 | 0.0444 ± 0.00085 | 0.104 ± 0.0031 | 0.04497 ± 0.00023 | 0.1 ± 0.0037
OCCN1C[C@H](O)[C@@H](O)[C@H](O)[C@H]1CO [Miglitol] | 0.285 ± 0.0045 | 0.26 ± 0.0085 | 0.204 ± 0.02 | 0.184 ± 0.0057 | 0.145 ± 0.0034
CO/N=C(\C(=O)N[C@@H]1C(=O)N2C(C(=O)O)=C(COC(C)=O)CS[C@H]12)c1csc(N)n1 [Cefotaxime sodium salt] | 0.0388 ± 0.0013 | 0.0398 ± 0.00026 | 0.0388 ± 0.0013 | 0.04017 ± 0.00038 | 0.04007 ± 0.0004
